Among the data in paper PMC11062922 (Nature Chemical Biology, 2023) are potency estimated from few doses values, retold here.

Assay [1] concerns BMPR1B. Particulars: read-out: apparent Kd; compound concentrations:100 nM and 1000 nM (sheet 'Lestaurtinib' of Supplementary Table 1),run:Lestaurtinib_02496_R2,Plate:MR013; n = 1.
Assay [2] deals with CSK. Conditions: read-out: apparent Kd; compound concentrations:100 nM and 1000 nM (sheet 'Lestaurtinib' of Supplementary Table 1),run:Lestaurtinib_02487_R1,Plate:MR012; n = 1.
Assay [3] concerns CSNK2A2. Conditions: read-out: apparent Kd; compound concentrations:100 nM and 1000 nM (sheet 'Lestaurtinib' of Supplementary Table 1),run:Lestaurtinib_02487_R1,Plate:MR012; n = 1.
The test system of assay [4] is EPHA1. Conditions: read-out: apparent Kd; compound concentrations:100 nM and 1000 nM (sheet 'Lestaurtinib' of Supplementary Table 1),run:Lestaurtinib_02487_R1,Plate:MR012; n = 1.
Assay [5] deals with EPHA2. Conditions: read-out: apparent Kd; compound concentrations:100 nM and 1000 nM (sheet 'Lestaurtinib' of Supplementary Table 1),run:Lestaurtinib_02487_R1,Plate:MR012; n = 1.
Assay [6] deals with EPHA4. Conditions: read-out: apparent Kd; compound concentrations:100 nM and 1000 nM (sheet 'Lestaurtinib' of Supplementary Table 1),run:Lestaurtinib_02487_R1,Plate:MR012; n = 1.
Assay [7] relates to EPHB1. Particulars: read-out: apparent Kd; compound concentrations:100 nM and 1000 nM (sheet 'Lestaurtinib' of Supplementary Table 1),run:Lestaurtinib_02487_R1,Plate:MR012; n = 1.
Assay [8] has as its system EPHB3. Particulars: read-out: apparent Kd; compound concentrations:100 nM and 1000 nM (sheet 'Lestaurtinib' of Supplementary Table 1),run:Lestaurtinib_02487_R1,Plate:MR012; n = 1.
In assay [9] the test system is EPHB4. Conditions: read-out: apparent Kd; compound concentrations:100 nM and 1000 nM (sheet 'Lestaurtinib' of Supplementary Table 1),run:Lestaurtinib_02487_R1,Plate:MR012; n = 1.
The test system of assay [10] is FGFR1. Particulars: read-out: apparent Kd; compound concentrations:100 nM and 1000 nM (sheet 'Lestaurtinib' of Supplementary Table 1),run:Lestaurtinib_02487_R1,Plate:MR012; n = 1.
The subject of assay [11] is GRK6. Particulars: read-out: apparent Kd; compound concentrations:100 nM and 1000 nM (sheet 'Lestaurtinib' of Supplementary Table 1),run:Lestaurtinib_02339_R2,Plate:MR001; n = 1.
In assay [12] the test system is GSK3A. Particulars: read-out: apparent Kd; compound concentrations:100 nM and 1000 nM (sheet 'Lestaurtinib' of Supplementary Table 1),run:Lestaurtinib_02487_R1,Plate:MR012; n = 1.
Assay [13] has as its system GSK3B. Conditions: read-out: apparent Kd; compound concentrations:100 nM and 1000 nM (sheet 'Lestaurtinib' of Supplementary Table 1),run:Lestaurtinib_02487_R1,Plate:MR012; n = 1.
Assay [14] deals with HSP90B1. Particulars: read-out: apparent Kd; compound concentrations:100 nM and 1000 nM (sheet 'Lestaurtinib' of Supplementary Table 1),run:Lestaurtinib_02606_R3,Plate:MR019; n = 1.
Assay [15] concerns LCK. Particulars: read-out: apparent Kd; compound concentrations:100 nM and 1000 nM (sheet 'Lestaurtinib' of Supplementary Table 1),run:Lestaurtinib_02487_R1,Plate:MR012; n = 1.
In assay [16] the test system is LYN. Particulars: read-out: apparent Kd; compound concentrations:100 nM and 1000 nM (sheet 'Lestaurtinib' of Supplementary Table 1),run:Lestaurtinib_02487_R1,Plate:MR012; n = 1.
The test system of assay [17] is MAP4K3. Particulars: read-out: apparent Kd; compound concentrations:100 nM and 1000 nM (sheet 'Lestaurtinib' of Supplementary Table 1),run:Lestaurtinib_03172_R3,Plate:MR031; n = 1.
Assay [18] deals with MERTK. Particulars: read-out: apparent Kd; compound concentrations:100 nM and 1000 nM (sheet 'Lestaurtinib' of Supplementary Table 1),run:Lestaurtinib_02766_R2,Plate:MR027; n = 1.
Assay [19] deals with MET. Particulars: read-out: apparent Kd; compound concentrations:100 nM and 1000 nM (sheet 'Lestaurtinib' of Supplementary Table 1),run:Lestaurtinib_02724_R1,Plate:MR021; n = 1.
Assay [20] relates to RPS6KB1. Particulars: read-out: apparent Kd; compound concentrations:100 nM and 1000 nM (sheet 'Lestaurtinib' of Supplementary Table 1),run:Lestaurtinib_02766_R3,Plate:MR027; n = 1.

In the case of Lestaurtinib, the potency estimated from few doses was 0.737 µM in assay [1]; 0.526 µM in assay [2]; 0.415 µM in assay [3]; 0.297 µM in assay [4]; 0.428 µM in assay [5]; 0.268 µM in assay [6]. Besides, the potency estimated from few doses in assay [7] was 0.403 µM; in assay [8], 0.78 µM; in [9] it was 0.207 µM; in assay [10], 1.15 µM; in assay [11], 2.09 µM; in [12], 0.175 µM. Moreover, the potency estimated from few doses in assay [13] is 0.295 µM; in assay [14], 0.979 µM; in [15], 0.55 µM; in assay [16], 0.808 µM; in [17], 2.11 µM; in [18], 1.41 µM. The potency estimated from few doses in [19] is 2.15 µM; in [20], 1.57 µM.
